Laboratory results published in PubChem BioAssay.
Activity calls are given as the source filed them. Unless noted, the rule behind the calls is not given here.

Tests used:
[1] = HepG2 liver cancer cell viability effects, profiling panel, resazurin fluorescence, 24 h, PK04 Diversity Set (AID 1172); details: higher = more signal
[2] = basal S. cerevisiae growth modulation, no modifier, primary screen, OD600, strain BY4716, 24 h, basal condition (AID 1173); details: OD600, 24 h, higher = more signal, called active from +8 up or from −8 down
[3] = MM1S myeloma cell viability, profiling panel, resazurin fluorescence, basal, 24 h, PK04 Diversity Set (AID 1174); details: higher = more signal, called active from +8 up or from −8 down;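 note: MM1S multiple myeloma cell line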
[4] = molecular target: Dihydroorotate dehydrogenase (quinone), mitochondrial (Plasmodium falciparum (isolate 3D7)) (UniProt Q08210); test: PfDHODH enzyme inhibitors, primary screen, biochemical, C-terminal His tag, absorbance 600 nm (AID 1175); details: DCIP absorbance 600 nm, higher = more signal, called active from +8 up or from −8 down;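 note: recombinant parasite enzyme with a five histidine tag at its C terminus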
Chain of Dihydroorotate dehydrogenase (quinone), mitochondrial (Plasmodium falciparum (isolate 3D7)) (Q08210 whole entry, looked up): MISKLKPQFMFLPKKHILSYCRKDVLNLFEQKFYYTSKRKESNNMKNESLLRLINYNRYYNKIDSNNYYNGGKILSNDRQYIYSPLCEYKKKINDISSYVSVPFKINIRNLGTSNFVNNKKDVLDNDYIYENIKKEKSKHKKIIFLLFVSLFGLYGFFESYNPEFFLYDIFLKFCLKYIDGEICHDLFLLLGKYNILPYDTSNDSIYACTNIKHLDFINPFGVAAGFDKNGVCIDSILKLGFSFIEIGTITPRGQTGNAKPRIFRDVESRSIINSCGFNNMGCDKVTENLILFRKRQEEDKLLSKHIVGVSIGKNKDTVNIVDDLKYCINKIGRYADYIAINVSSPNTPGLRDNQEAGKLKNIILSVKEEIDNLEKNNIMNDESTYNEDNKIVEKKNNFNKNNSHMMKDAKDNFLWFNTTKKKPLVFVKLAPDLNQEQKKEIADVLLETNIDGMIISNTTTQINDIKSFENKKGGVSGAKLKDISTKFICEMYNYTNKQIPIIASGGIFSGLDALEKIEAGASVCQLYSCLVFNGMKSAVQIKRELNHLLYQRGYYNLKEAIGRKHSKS

[5] = P. aeruginosa biofilm formation inhibitors, primary screen, strain PAO1, LB-PBS medium, absorbance 600 nm (AID 1176); details: P. aeruginosa PAO1 growth/biofilm, A600, 12 h; higher = more signal
[6] = S. cerevisiae RM11-1a growth modifiers, primary screen, strain RM11-1a, OD600, basal, 24 h (AID 1177); details: OD600, 24 h, higher = more signal, called active from +8 up or from −8 down;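 note: cultures grown under basal conditions with no added stressor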
[7] = E. coli acrAB mutant growth effects, primary screen, E. coli filamentation inducers, strain DRC39, OD650, 24 h (AID 1178); details: higher = more signal, called active from +8 up or from −8 down;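 note: growth measured as culture turbidity by optical density at 650 nm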
[8] = E. coli acrAB mutant growth effects, primary screen, E. coli filamentation inducers, strain DRC39, OD650, 48 h (AID 1179);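 note: screen aims at cell division blockers that make cells filament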; details: E. coli DRC39 delta-acrAB growth, higher = more signal, called active from +8 up or from −8 down
[9] = RPMI8226 myeloma cell viability, profiling panel, resazurin fluorescence, basal, 24 h, PK04 Diversity Set (AID 1180); details: higher = more signal;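 note: RPMI8826 multiple myeloma cell line at 5000 cells per well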
[10] = molecular target: E3 ubiquitin-protein ligase XIAP (Homo sapiens) (UniProt P98170); test: XIAP binders, primary screen, biophysical, small-molecule microarray, fluorescence 635 nm (AID 1181); details: small-molecule microarray binding, higher = more signal;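 note: score merges 667 nm emission and signal to noise over triplicate slides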
Chain of E3 ubiquitin-protein ligase XIAP (Homo sapiens) (P98170 whole entry, looked up): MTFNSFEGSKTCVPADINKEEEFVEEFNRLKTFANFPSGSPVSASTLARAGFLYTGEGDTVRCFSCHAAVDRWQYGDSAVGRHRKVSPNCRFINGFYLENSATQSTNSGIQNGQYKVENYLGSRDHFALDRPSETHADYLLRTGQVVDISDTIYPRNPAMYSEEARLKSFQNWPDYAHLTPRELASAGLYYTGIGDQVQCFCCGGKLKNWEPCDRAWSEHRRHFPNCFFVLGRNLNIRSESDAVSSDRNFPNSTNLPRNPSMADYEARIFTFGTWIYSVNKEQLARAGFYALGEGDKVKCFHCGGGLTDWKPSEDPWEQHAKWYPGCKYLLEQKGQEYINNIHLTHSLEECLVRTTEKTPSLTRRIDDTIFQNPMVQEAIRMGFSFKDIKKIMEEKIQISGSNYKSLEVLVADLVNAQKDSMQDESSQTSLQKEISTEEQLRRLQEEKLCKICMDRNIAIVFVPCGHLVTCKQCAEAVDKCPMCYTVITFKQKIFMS

[11] = tested on: XIP peptide (Xip251-270) binding; test: small-molecule binders of XIP peptide, primary screen, biochemical, small-molecule microarray, fluorescence 635/667 nm, 0.1 µg/mL protein (AID 1182); details: fluorescent protein binding, 635 nm, higher = more signal, called active from +8 up or from −8 down
XIP peptide (Xip251-270) = test: small-molecule binders of XIP peptide, primary screen, biochemical, small-molecule microarray, fluorescence 635/667 nm, 0.5 µg/mL protein (AID 1183); details: small-molecule microarray binding, fluorescence 635 nm; higher = more signal
[12] = Plasmodium falciparum growth inhibition, primary screen, strain 3D7, DAPI fluorescence, 100 nL (AID 1184);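 note: parasites grown inside human red blood cells in medium with human serum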; details: P. falciparum 3D7 growth, 3 d, higher = more signal
[13] = molecular target: Homeobox protein Hox-A13 (Mus musculus) (UniProt Q62424); test: inhibitors of HoxA13-DNA binding, primary screen, biochemical, fluorescence polarization, labeled oligonucleotide (AID 1185); details: 15 min, higher = more signal, called active from +8 up or from −8 down
Chain of Homeobox protein Hox-A13 (Mus musculus) (Q62424 whole entry, looked up): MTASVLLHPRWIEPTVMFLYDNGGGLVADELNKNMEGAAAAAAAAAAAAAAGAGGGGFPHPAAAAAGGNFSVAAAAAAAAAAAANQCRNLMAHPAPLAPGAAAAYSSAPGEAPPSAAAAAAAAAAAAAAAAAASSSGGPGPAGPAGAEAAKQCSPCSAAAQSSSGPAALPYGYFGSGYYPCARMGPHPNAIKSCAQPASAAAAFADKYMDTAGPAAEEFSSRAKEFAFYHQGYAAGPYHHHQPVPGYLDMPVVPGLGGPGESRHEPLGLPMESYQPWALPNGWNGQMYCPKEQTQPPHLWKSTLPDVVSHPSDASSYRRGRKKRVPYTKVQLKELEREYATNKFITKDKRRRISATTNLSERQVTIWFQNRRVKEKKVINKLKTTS

[14] = inhibitors of hydroxyurea-induced Chk1 phosphorylation, primary screen, imaging, HeLa, phospho-Chk1 antibody, percent positive cells (AID 1186); details: hydroxyurea-induced phospho-Chk1 immunofluorescence imaging, higher = more signal
[15] = inhibitors of hydroxyurea-induced Chk1 phosphorylation, primary screen, imaging, HeLa, phospho-Chk1 nuclear intensity (AID 1187); details: hydroxyurea-induced phospho-Chk1 immunofluorescence imaging, higher = more signal

SMILES	z-score [1]	z-score [2]	z-score [3]	composite z-score [4]	z-score [5]	z-score [6]	z-score [7]	z-score [8]	z-score [9]	composite z-score [10]	composite z-score [11]	composite z-score (XIP peptide (Xip251-270))	z-score [12]	z-score [13]	z-score [14]	z-score [15]
C=CC[C@]1(C(=O)NCCCOC)N=C(c2ccc(OCCCO)cc2)O[C@H]1c1ccccc1N=[N+]=[N-]	0.632	0.215 (inactive)	-0.894 (inactive)	1.1 (inactive)	1.79 (inactive)	0.571 (inactive)	0.961 (inactive)	-0.615 (inactive)	-1.04	0.262	0.403 (inactive)	0.707	-1.99	-3.07 (inactive)	-0.432 (inactive)	0.0181 (inactive)
CCOC(=O)C[C@H]1[C@H](OC(=O)Cc2ccc3c(c2)OCO3)[C@@H](NC(=O)c2ccc3ccccc3c2)c2cc(OCCCO)ccc2N1C(=O)c1ccccc1	0.898	-0.206 (inactive)	-1.09 (inactive)	-0.777 (inactive)	0.69 (inactive)	0.738 (inactive)	-0.241 (inactive)	0.15 (inactive)	-0.52	-0.0426	0.0654 (inactive)	0.263	0.168	-2.57 (inactive)	-0.251 (inactive)	-0.629 (inactive)
COc1ccc(C#Cc2ccc3c(c2)[C@]2(C(=O)N3)[C@H](c3ccccc3OCCO)N3[C@H](c4ccccc4)[C@H](c4ccccc4)OC(=O)[C@H]3[C@@H]2C(=O)O)cc1	1.86	1.75 (inactive)	-3.05 (inactive)	-24.8 (active)	2.76 (inactive)	3.13 (inactive)	1.06 (inactive)	0.047 (inactive)	-6.75	0.284	2.03 (inactive)	0.695	-1.27	-4.32 (inactive)	-0.331 (inactive)	-0.416 (inactive)
CC(C)C[C@H]1NC(=O)[C@@]23C(=O)N[C@@H](Cc4ccccc4)C2[C@H](C)[C@@]2(C)O[C@H]2C3/C=C/C/C=C\CNC(=O)[C@H](Cc2ccccc2)NC1=O (some centres undefined)	0.183	0.0247 (inactive)	0.333 (inactive)	-0.259 (inactive)	0.0117 (inactive)	1.66 (inactive)	0.805 (inactive)	0.199 (inactive)	0.628	0.0842	0.303 (inactive)	0.725	-1.45	-7.51 (inactive)	-0.0464 (inactive)	0.426 (inactive)
COc1ccc([Si](C)(C)[C@H]2[C@H](CC(=O)N3CCC[C@H]3CO)O[C@@]3(C(=O)N(Cc4cccc(N5C(=O)c6cccc7cccc5c67)c4)c4ccccc43)[C@@H]2C)cc1	-1.13	0.547 (inactive)	-0.712 (inactive)	-1.74 (inactive)	0.495 (inactive)	1 (inactive)	-0.672 (inactive)	-0.881 (inactive)	-1.28	0.013	0.397 (inactive)	0.674	-1.72	-3.25 (inactive)	-0.0887 (inactive)	-0.429 (inactive)
[N-]=[N+]=NCc1ccccc1[C@@H]1OC(c2ccc(OCCCO)cc2)=N[C@]1(CCS(=O)(=O)c1ccccc1)C(=O)NCCN1CCOCC1	-1.13	-0.276 (inactive)	-0.346 (inactive)	0.328 (inactive)	0.286 (inactive)	0.935 (inactive)	0.239 (inactive)	0.564 (inactive)	-0.185	0.703	1.16 (inactive)	0.853	-2.19	-2.41 (inactive)	0.0054 (inactive)	-0.373 (inactive)
COC(=O)[C@@]1(Cc2ccc(F)cc2)[C@H]2c3cc(C(=O)N(C)C)n(Cc4ccc(S(C)(=O)=O)cc4)c3C[C@H]2CN1C(=O)c1ccccc1	-0.304	0.571 (inactive)	-0.0532 (inactive)	0.382 (inactive)	0.122 (inactive)	0.325 (inactive)	-0.104 (inactive)	0.118 (inactive)	-1.04	-0.102	1.46 (inactive)	0.788	-0.589	-4.58 (inactive)	0.144 (inactive)	0.0541 (inactive)
CCCCC(O)C1C=CC2C(=O)N(c3ccccc3)C(=O)C2N1Nc1ccccc1F (centres undefined)	-0.8	-0.42 (inactive)	-0.459 (inactive)	-0.365 (inactive)	1.14 (inactive)	-0.182 (inactive)	-0.221 (inactive)	0.128 (inactive)	-0.786	0.691	0.335 (inactive)	0.744	1.01	-3.4 (inactive)	0.772 (inactive)	-0.0522 (inactive)
CC(C)C[C@@H]1NC(=O)[C@H]2C[C@@H](C(=O)NCCCCCCN)[C@@H](c3ccc(O)cc3)N2C1=O	-0.632	-0.134 (inactive)	-0.403 (inactive)	0.0444 (inactive)	-0.226 (inactive)	-0.459 (inactive)	-0.396 (inactive)	-0.975 (inactive)	-0.299	-0.338	1.43 (inactive)	0.776	-0.108	-2.64 (inactive)	0.273 (inactive)	-0.265 (inactive)
